ELG1 DNA repair: ELG1-dependent DNA repair inhibition | HEK293T ELG1-luciferase reporter, luminescence, 16 h; DNA damage induced by 5-fluorouridine | Potency, µM (top dose mostly 46.1 µM), inactives show top-dose activity change, negative = inhibition, actives largely listed as inhibitors | 330,000 compounds, 2.3% hits; also: potency is read from the fitted curve at half-maximal effect; nearly all actives have a fitted effect of over 55% in size
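Cells (2,000 per well) received 5-fluorouridine plus test compound or DMSO and were incubated 16 hr at 37 °C, 5% CO2. Luciferase activity was read by luminescence 30 min after ONE-Glo addition; signal suppression marked inhibition of damage-induced ELG1 function.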
Giardia kill: kills Giardia lamblia | Giardia lamblia trophozoite viability | activity change, % at 7.66 µM, hits read low | 340,000 compounds, 0.15% hits; in the data active = activity change below about -80%; inconclusive = between about -30% and that limit;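 also: parasites exposed to compound for two days anaerobically before the ATP read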
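Anaerobic 48 hrs incubation at 37 deg C of 100 trophozoites/well with test compounds; ATPLite 1-Step luminescence, 15-30 min RT, reports cellular ATP as viability.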
IL1B secr inh: inhibitors of inflammasome signaling (IL-1 beta secretion) | activity change, % at 57.5 µM | 360,000 compounds, 4.7% hits | AID 743279 | THP-1 LPS/ATP IL-1B secretion, AlphaLISA, 16 h; stronger effect = lower value; in the data active = activity change below about -50%; inconclusive = mostly about -30% to -49%
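THP-1 cells pretreated 1 hr with compounds (up to 57.5 uM final), then stimulated with LPS (250 ng/mL final) plus ATP (1.25 mM final); secreted IL-1B measured by AlphaLISA after 16 hr, decreased signal indicating inhibition.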
TDP1 inh: inhibitors of human tyrosyl-DNA phosphodiesterase TDP1 | recombinant TDP1, AlphaScreen DNA substrate cleavage | Potency, µM (highest dose often 130 µM), for inactives: top-dose activity change, negative = inhibition, usual class: inhibitors | 350,000 compounds, 0.28% hits | AID 485290; also: potency is read from the fitted curve at half-maximal effect; nearly all actives have a fitted effect of over 40% in size
Target sequence (Q9NUW8 whole entry, looked up): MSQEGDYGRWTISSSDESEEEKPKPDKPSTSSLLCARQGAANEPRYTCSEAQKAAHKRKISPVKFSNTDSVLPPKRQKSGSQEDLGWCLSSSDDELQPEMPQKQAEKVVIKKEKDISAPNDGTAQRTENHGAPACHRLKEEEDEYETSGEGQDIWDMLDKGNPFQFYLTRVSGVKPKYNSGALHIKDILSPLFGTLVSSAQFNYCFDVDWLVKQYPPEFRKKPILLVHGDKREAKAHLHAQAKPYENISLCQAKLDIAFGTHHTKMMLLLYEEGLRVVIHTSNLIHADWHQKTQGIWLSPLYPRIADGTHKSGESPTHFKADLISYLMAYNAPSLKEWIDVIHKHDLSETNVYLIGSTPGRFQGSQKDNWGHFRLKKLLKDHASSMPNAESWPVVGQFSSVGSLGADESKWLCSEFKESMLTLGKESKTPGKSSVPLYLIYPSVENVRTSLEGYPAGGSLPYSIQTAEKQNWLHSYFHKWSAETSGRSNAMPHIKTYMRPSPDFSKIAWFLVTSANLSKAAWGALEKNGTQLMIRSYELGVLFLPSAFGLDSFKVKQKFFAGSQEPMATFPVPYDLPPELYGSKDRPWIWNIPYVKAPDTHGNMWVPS
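Steps: enzyme plus compound, 15 min RT; add biotin/phosphotyrosine-FITC oligonucleotide (15 nM final), react 5 min; add donor/acceptor beads (10 ug/ml final), 10 min; read AlphaScreen. Tdp1 at 1 nM final.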
DT40 TDP1 CPT: DT40-hTDP1 cell growth loss with CPT; chicken DT40 Tdp1-/-;hTDP1 cells + 20 nM CPT, ATP luminescence, 48 h; Potency, µM (doses to about 46.2 µM), without a hit: top-dose activity change, negative = growth inhibition, most hits filed as inhibitors; 420,000 compounds, 12% hits; also: potency is read from the fitted curve at half-maximal effect; nearly all actives have a fitted effect of over 55% in size
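Chicken DT40 Tdp1-/- cells stably complemented with human TDP1 were seeded at 400 cells/well in medium containing 20 nM camptothecin, exposed to pin-transferred compounds, and grown at 37 °C for at least 48 hr. Viability was read as ATP luminescence.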
DT40 TDP1 no CPT: qHTS for Inhibitors of human tyrosyl-DNA phosphodiesterase 1 (TDP1): qHTS in cells in absence of CPT | DT40 Tdp1-/- hTDP1 cells, no CPT, ATP luminescence, 48 h | Potency, µM (series often up to 46.2 µM), for inactives: top-dose activity change, negative = growth inhibition, actives largely listed as inhibitors | 420,000 compounds, 15% hits; also: potency is read from the fitted curve at half-maximal effect; nearly all actives have a fitted effect of over 55% in size
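Readout: luminescence from CellTiter-Glo after 30 min in the dark at RT. Cells: DT40 Tdp1-/- with stable hTDP1, 400/well. Exposure: compounds alone, ≥48 hr, 37 °C.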
Numbers without * were called inactive; ? = inconclusive; . = not tested or not shown; [ ] = another dose, or the depositor's remark. Rows were chosen to be rich in hits. Some 19% of all compounds tested hit in one or more screens of this group. Unless noted, calls follow the shape of the dose curve; as a rule, active = well fitted curve in the direction sought with a large enough effect; inconclusive = small, poorly fitted or top-dose-only effect, or another doubt; inactive = no such curve, though single readings can be large; an effect the other way counts as inactive or inconclusive. % is scaled to controls: 0 for no effect and ±100 for the full control effect.

SMILES	ELG1 DNA repair	Giardia kill	IL1B secr inh	TDP1 inh	DT40 TDP1 CPT	DT40 TDP1 no CPT
CN(C)CCCN(Cc1ccccc1)C(=S)Nc1ccc(F)c(Cl)c1	11.1%	-6.0	?	-8.1%	-26.8%	18.4µM*
NC(=O)CSc1nc2ccccc2n1Cc1ccccc1F	-10.3%	16.2	-5.1	2.2%	-25.2%	?
O=C(NCCN1CCN(c2cccc(Cl)c2)CC1)Nc1ccccc1C(F)(F)F	.	.	.	0.0%	?	18.4µM*
C[C@@H]1CN([C@@H](C)CO)C(=O)c2cccc(NC(=O)C3CCCCC3)c2O[C@@H]1CN(C)Cc1ccc(Cl)c(Cl)c1	?	5.7	-90.4*	3.4%	10.3µM*	20.6µM*
CCOC(=O)c1scc(-c2ccc(C)cc2)c1S(=O)(=O)Nc1cccc(CC)c1	.	.	.	-3.2%	11.6µM*	13µM*
CCc1ccc(NC(=O)Cn2c(=O)n(Cc3ccc4c(c3)OCO4)c(=O)c3oc4ccccc4c32)cc1	.	.	.	2.6%	?	?
COCC(C)n1c(C)cc(C(=O)COC(=O)/C=C/c2cccc(F)c2)c1C (stereo unspecified)	0.5%	7.9	-8.4	10.0%	?	?
Cc1nnc(NCc2ccc(F)cc2)c2c1nnn2Cc1ccccc1Cl	.	.	.	-2.3%	2.91µM*	2.31µM*
C#Cc1cccc(C(=O)NCc2nc(-c3ccccc3NC(=O)C3CCCO3)oc2C)c1 (stereo unspecified)	.	.	.	.	3.1%[9.04 µM]	-7.7%
CC(C)(C)NC(=O)C(c1ccncc1)N(C(=O)Cn1nnc(-c2ccc(F)cc2)n1)c1ccccc1F (stereo unspecified)	8.3%	10.3	-8.5	2.8%	-11.4%	-27.9%
O=C1CN(c2nc(-c3cccs3)nc3sc4c(c23)CCCC4)CCN1	3.5%	2.1	-93.6*	5.5%	?	?
O=C(Nc1ccc2nc(-c3cccs3)[nH]c2c1)c1ccco1	?	-15.9	-10.4	8.0%[56.1 µM]	?	?
COc1cc(NC(=O)Nc2cccc(Cl)c2)c(OC)cc1NC(=O)CN1CCCCC1	-14.2%	-11.6	-28.9	10.0%	16.4µM*	?
Cc1cccc(C(=O)NC(C)c2ccc(-n3ccnc3)cc2)c1C (stereo unspecified)	.	24.2	16.1	.	-14.8%	13.7%
Cc1cc2nc(-c3ccc(OCc4ccccc4C)cc3)cc(C(F)(F)F)n2n1	.	.	.	-1.9%	?	16.4µM*
COc1cccc(/C=N/NC(=O)C(C)n2nc(C)c([N+](=O)[O-])c2C)c1O (stereo unspecified)	16.7%	-14.6	36.5	8.2%	0.92µM*	1.03µM*
Cc1nn2c(NCCN(C)C)c3c(nc2c1-c1ccccc1)CCCC3	?	-5.6	-57.6*	4.1%	0.581µM*	1.03µM*
Cn1c(=O)c(=O)n(C)c2cc(S(=O)(=O)CCC(=O)Nc3ccc(C(F)(F)F)cc3)ccc21	21.8%	-8.4	10.1	-0.3%	7.4%	15.8%
CCCc1ccc(S(=O)(=O)NCCc2ccncc2)cc1	?	9.4	-7.5	6.8%	13µM*	?
CCOc1ccc(OCCNC2CCCC2)cc1	23.5%	23.6	0.0	3.6%	-16.2%	-3.3%
Cc1ccc(-c2c(C(=O)Nc3ccc(F)c(F)c3)oc(=O)c3ccccc23)cc1	.	.	.	1.2%	?	?
CCc1nn2c(=O)cc(COc3ccc(/C=C(\C#N)C(=O)Nc4ccc(F)cc4)cc3OC)nc2s1	.	.	.	6.4%	?	?
Cc1cc(C)cc(N(CCC#N)C(=O)COC(=O)C2CCN(c3ccc(C(F)(F)F)cn3)CC2)c1	-21.0%	9.0	-11.1	.	?	?
C[C@@H]1CCCCCCCCC(=O)OCCN(C(=O)OC(C)(C)C)[C@H](C)CCCCCCCCC(=O)OCCN(C(=O)OC(C)(C)C)[C@H](C)CCCCCCCCC(=O)OCCN(C(=O)OC(C)(C)C)[C@H](C)CCCCCCCCC(=O)OCCN1C(=O)OC(C)(C)C	?	-16.2	25.2	-2.2%	-14.3%	-26.3%
Cc1cc(C)nc(N2CCC(C(=O)NCc3cccc(C(F)(F)F)c3)CC2)n1	15.1%	-13.7	10.2	1.1%	-16.9%	-25.4%
SMILES	ELG1 DNA repair	Giardia kill	IL1B secr inh	TDP1 inh	DT40 TDP1 CPT	DT40 TDP1 no CPT
O=C(ONC(=O)C1C2C=CC(C2)C1C(=O)NOC(=O)c1ccccc1)c1ccccc1 (stereo unspecified)	.	10.3	-16.2	.	3.26µM*	2.91µM*
O=c1[nH]c(SCc2nc3ccccc3c(=O)n2-c2ccccc2C(F)(F)F)nc2ccccc12	18.4µM*	15.3	-81.3*	2.7%	16.4µM*	?
C=C1C(=O)[C@@]23[C@H](O)C[C@@H]4C(C)(C)CC[C@H](O)[C@]4(C)[C@@H]2C[C@H](O)[C@@H]1[C@H]3O	16.4µM*	-8.2	?	2.7%	3.26µM*	?
CCOC(=O)N1CCC(NC(=O)c2ccc(CS(=O)c3cccc(Cl)c3)o2)CC1 (stereo unspecified)	-0.9%	-16.9	-10.4	6.7%	?	13.6%
COc1ccc(CNC(=O)COC(=O)c2ccccn2)cc1	4.7%	-6.1	20.5	0.0%	4.4%	-2.5%
COCCNc1nc(-c2ccc(OC)cc2C)c2sc(-c3ccccc3)cc2n1	.	.	-10.6	.	20.6µM*	16.4µM*
O=c1c2ccccc2c2c(O)nc(-c3ccccc3)n2n1Cc1ccccc1	7.5%	-16.5	1.1	-2.0%	-9.8%	-7.1%
Oc1ccccc1C1C=C(c2ccc3c(c2)OCO3)NC(c2ccc(F)c(Br)c2)N1 (stereo unspecified)	.	-10.7	.	1.5%	.	.
O=C(Nc1ccc(F)cc1)Nc1ccc(NC(=O)c2ccccc2O)cc1	-2.3%	2.5	-5.9	.	-5.0%	-17.0%
CC1CCN(S(=O)(=O)c2ccc(NC(=O)CN3C(=O)NC(C)(c4ccccc4)C3=O)cc2)CC1 (stereo unspecified)	-1.0%	-11.6	?	-1.5%	?	?
O=C(NCc1ccc2c(c1)OCO2)c1n[nH]c(=O)c2ccccc12	?	-4.3	-2.8	-5.4%	?	?
CC(C)C(=O)Nc1cccc(COc2ccc(CN(Cc3ccccc3)C(=O)OC(C)(C)C)cc2)c1	.	3.7	-6.3	.	?	16.4µM*
CC(C)NC(=O)C1(C)Cc2c(-c3ccc(C(N)=O)cc3)ccnc2O1 (stereo unspecified)	.	.	5.4	.	1.2%	3.9%
Cc1cccnc1C(c1ccc(F)cc1)N(C)C(=O)C1CCN(CCOc2ccc(Cl)cc2Cl)CC1 (stereo unspecified)	.	.	-56.3*	.	25.9µM*	20.6µM*
Clc1ccc(CNc2ncnc3[nH]ncc23)cc1Cl	.	0.7	-23.9	.	-2.2%	?
CCCn1c2ccccc2c2cnn(CC(=O)N3CCN(c4ccccc4F)CC3)c(=O)c21	.	.	.	3.7%	?	?
COc1ccc(-c2csc(C(C)(O)c3cccnc3)n2)cn1 (stereo unspecified)	.	.	48.8	.	?	-27.0%
CCOC(=O)c1c(C)n(-c2ccccc2)c2ccc(O)c(CN(C)C)c12	-8.5%	27.5	.	2.7%	11.6µM*	14.6µM*
CC(C)NC(=O)CN1CCN(C(c2ccnc3ccccc23)c2nnnn2-c2ccc3c(c2)OCCO3)CC1 (stereo unspecified)	.	.	23.3	.	-29.5%	-21.8%
Cc1ccnc(N2CCCC(C(=O)Nc3ccc(C)c(C)c3)C2)n1 (stereo unspecified)	-22.2%	-18.9	21.4	.	9.2µM*	?
Cc1cc(C)c2nc(N3CCCC(C(=O)NCc4ccccc4F)C3)sc2c1 (stereo unspecified)	.	.	.	-2.9%	?	?

Screening results: PubChem BioAssay, National Center for Advancing Translational Sciences (NCATS)
